Experimental data reported in PubChem BioAssay AID1159580 (chemical genetic matrix, 2015).
Several values for one entry are separate records, joined by “and”; a condition that tells them apart may be missing. Equal values may be shown once. About 2,000 (36%) of roughly 5,500 compounds were called active. Not shown: some 18% with an inconclusive outcome. No stated cut-off is given here; in the data, active means normalized growth mostly below about 0.91 (no sharp cut-off); inconclusive means no clear call, values can overlap the other calls; inactive means mostly above about 0.92. The list shows a part of the results.

Experiment: chemical genetic growth profiling, strain panel (AID 1159580);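 further: tested at 20 µM; growth read once vehicle control cultures reached saturation at 30 °C; 1 = growth at the plate median or of vehicle wells; lower values mean less growth of the strain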
Conditions: growth OD

Measured: normalized growth

CC1COc2c(N3CCN(C)CC3)c(F)cc3c(=O)c(C(=O)O)cn1c23 (stereo not drawn)
inactive: S. cerevisiae deletion strains, locus YJR066W, strain TOR1, hits give low values 0.948 | S. cerevisiae deletion strains, locus YKL009W, strain mrt4, hits give low values 1.03 | S. cerevisiae deletion strains, locus YKL068W, hits give low values 1.02 | S. cerevisiae deletion strains, locus YKL085W, strain MDH1 (second series), hits give low values 1 | S. cerevisiae deletion strains, locus YKL085W, strain MDH1, hits give low values 1 | S. cerevisiae deletion strains, locus YKL160W, strain elf1, hits give low values 0.971 | S. cerevisiae deletion strains, locus YKL190W, strain CNB1, hits give low values 1.01 | S. cerevisiae deletion strains, locus YKR001C, strain vps1, hits give low values 1.03 | S. cerevisiae deletion strains, locus YKR026C, strain gcn3, hits give low values 0.988 | S. cerevisiae deletion strains, locus YKR091W, strain srl3, hits give low values 0.984 | S. cerevisiae deletion strains, locus YLL001W, strain dnm1, hits give low values 0.958 | S. cerevisiae deletion strains, locus YLL026W, hits give low values 0.998 | S. cerevisiae deletion strains, locus YLL041C, strain sdh2, hits give low values 0.987 | S. cerevisiae deletion strains, locus YLR027C, strain aat2, hits give low values 0.997 | S. cerevisiae deletion strains, locus YLR039C, strain RIC1, hits give low values 1.03 | S. cerevisiae deletion strains, locus YLR058C, strain SHM2, hits give low values 1.01 | S. cerevisiae deletion strains, locus YLR102C, strain apc9, hits give low values 1.02 | S. cerevisiae deletion strains, locus YLR113W, strain HOG1, hits give low values 0.942 | S. cerevisiae deletion strains, locus YLR221C, strain rsa3, hits give low values 0.979 | S. cerevisiae deletion strains, locus YLR258W, strain gsy2, hits give low values 0.994 | S. cerevisiae deletion strains, locus YLR262C, strain YPT6 (second series), hits give low values 0.966 | S. cerevisiae deletion strains, locus YLR262C, strain YPT6, hits give low values 1.07 | S. cerevisiae deletion strains, locus YLR268W, strain sec22, hits give low values 1.01 | S. cerevisiae deletion strains, locus YLR320W, strain mms22, hits give low values 0.961 | S. cerevisiae deletion strains, locus YLR330W, strain CHS5, hits give low values 1.01 | S. cerevisiae deletion strains, locus YLR342W, strain FKS1 (second series), hits give low values 1 | S. cerevisiae deletion strains, locus YLR342W, strain FKS1, hits give low values 0.976 | S. cerevisiae deletion strains, locus YLR357W, strain rsc2, hits give low values 0.967 | S. cerevisiae deletion strains, locus YLR370C, strain arc18, hits give low values 0.98 | S. cerevisiae deletion strains, locus YLR371W, strain rom2, hits give low values 1.02 | S. cerevisiae deletion strains, locus YLR384C, strain iki3, hits give low values 0.965 | S. cerevisiae deletion strains, locus YLR418C, strain cdc73, hits give low values 1.02 | S. cerevisiae deletion strains, locus YML016C, strain PPZ1, hits give low values 1 | S. cerevisiae deletion strains, locus YML032C, strain rad52, hits give low values 1.01 | S. cerevisiae deletion strains, locus YML120C, strain ndi1, hits give low values 0.984 | S. cerevisiae deletion strains, locus YML124C, strain tub3, hits give low values 1.01 | S. cerevisiae deletion strains, locus YMR058W, strain fet3, hits give low values 0.985 | S. cerevisiae deletion strains, locus YMR078C, strain ctf18, hits give low values 1.01 | S. cerevisiae deletion strains, locus YMR125W, strain sto1, hits give low values 0.981 | S. cerevisiae deletion strains, locus YMR129W, hits give low values 0.99 | S. cerevisiae deletion strains, locus YMR205C, strain PFK2, hits give low values 0.959 | S. cerevisiae deletion strains, locus YMR223W, strain ubp8, hits give low values 1.02 | S. cerevisiae deletion strains, locus YMR231W, strain pep5, hits give low values 0.981 | S. cerevisiae deletion strains, locus YMR307W, strain GAS1, hits give low values 1.09 | S. cerevisiae deletion strains, locus YNL067W, strain RPL9B, hits give low values 1 | S. cerevisiae deletion strains, locus YNL071W, strain lat1, hits give low values 0.987 | S. cerevisiae deletion strains, locus YNL128W, strain TEP1, hits give low values 1.03 | S. cerevisiae deletion strains, locus YNL153C, strain GIM3, hits give low values 1.05 | S. cerevisiae deletion strains, locus YNL183C, strain NPR1, hits give low values 0.928 | S. cerevisiae deletion strains, locus YNL197C, strain WHI3, hits give low values 1.01 | S. cerevisiae deletion strains, locus YNL209W, strain ssb2, hits give low values 0.988 | S. cerevisiae deletion strains, locus YNL224C, strain SQS1, hits give low values 1.01 | S. cerevisiae deletion strains, locus YNL233W, strain BNI4, hits give low values 1 | S. cerevisiae deletion strains, locus YNL248C, strain rpa49, hits give low values 0.982 | S. cerevisiae deletion strains, locus YNL250W, strain rad50, hits give low values 1.01 | S. cerevisiae deletion strains, locus YNL271C, strain bni1, hits give low values 1.02 | S. cerevisiae deletion strains, locus YNL298W, strain CLA4, hits give low values 1.02 | S. cerevisiae deletion strains, locus YNL307C, strain MCK1, hits give low values 1.02 | S. cerevisiae deletion strains, locus YNL322C, strain KRE1 (second series), hits give low values 0.978 | S. cerevisiae deletion strains, locus YNL322C, strain KRE1, hits give low values 0.995 | S. cerevisiae deletion strains, locus YNR049C, strain mso1, hits give low values 0.986 | S. cerevisiae deletion strains, locus YNR052C, strain pop2, hits give low values 1.03 | S. cerevisiae deletion strains, locus YOL006C, strain TOP1, hits give low values 1.02 | S. cerevisiae deletion strains, locus YOL012C, strain htz1 1.78 | S. cerevisiae deletion strains, locus YOL147C, strain pex11, hits give low values 1.01 | S. cerevisiae deletion strains, locus YOR001W, strain rrp6, hits give low values 1.01 | S. cerevisiae deletion strains, locus YOR061W, strain CKA2, hits give low values 1.01 | S. cerevisiae deletion strains, locus YOR069W, strain VPS5, hits give low values 1 | S. cerevisiae deletion strains, locus YOR070C, strain gyp1, hits give low values 0.994 | S. cerevisiae deletion strains, locus YOR080W, strain dia2, hits give low values 0.984 | S. cerevisiae deletion strains, locus YOR083W, strain WHI5 (second series), hits give low values 1.02 | S. cerevisiae deletion strains, locus YOR083W, strain WHI5, hits give low values 0.953 | S. cerevisiae deletion strains, locus YOR106W, strain vam3, hits give low values 0.971 | S. cerevisiae deletion strains, locus YOR136W, strain idh2, hits give low values 1.01 | S. cerevisiae deletion strains, locus YOR144C, strain elg1, hits give low values 1.01 | S. cerevisiae deletion strains, locus YOR184W, strain ser1, hits give low values 1.02 | S. cerevisiae deletion strains, locus YOR231W, strain MKK1, hits give low values 0.972 | S. cerevisiae deletion strains, locus YOR265W, strain rbl2, hits give low values 0.989 | S. cerevisiae deletion strains, locus YOR270C, strain vph1, hits give low values 0.965 | S. cerevisiae deletion strains, locus YOR290C, strain snf2, hits give low values 0.985 | S. cerevisiae deletion strains, locus YOR316C, strain cot1, hits give low values 1.01 | S. cerevisiae deletion strains, locus YPL051W, strain arl3, hits give low values 0.98 | S. cerevisiae deletion strains, locus YPL055C, strain LGE1, hits give low values 1.03 and 1.01 | S. cerevisiae deletion strains, locus YPL078C, strain atp4, hits give low values 0.966 | S. cerevisiae deletion strains, locus YPL106C, strain sse1, hits give low values 0.965 | S. cerevisiae deletion strains, locus YPL240C, strain hsp82, hits give low values 0.999 | S. cerevisiae deletion strains, locus YPL256C, strain CLN2, hits give low values 1 | S. cerevisiae deletion strains, locus YPR119W, strain clb2, hits give low values 1.01 | S. cerevisiae deletion strains, locus YPR141C, strain kar3, hits give low values 1.01 | S. cerevisiae deletion strains, locus YPR163C, strain tif3, hits give low values 1.01 | S. cerevisiae deletion strains, locus YPR167C, strain met16, hits give low values 1.01 | S. cerevisiae deletion strains, strain wtn01, hits give low values 1.01 | S. cerevisiae strains, strain wild type, hits give low values 1.01
